Compound activity (PubChem)
Shown are actives, neighbours in structure and some others; about 2.2% of the full set was active somewhere.
CHRM1 antagonist: antagonists of human M1 muscarinic receptor; inhibition, % at 3 µM; P11229; 360,000 tested, 1.3% active; CHO-K1 hM1, Fluo-8 calcium fluorescence, ACh EC80 antagonist;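 active = percent inhibition above its own plate's cutoff, namely the mean of that plate's compound wells plus 3 SD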;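 note: peak over basal fluorescence ratio during 140 s after agonist addition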
M4 antag: blocks acetylcholine activation of human M4 receptor. AID 624125. CHO-hM4 cells, ACh EC80, Fluo-8 calcium fluorescence. P08173. inhibition, % at 3 µM. 360,000 tested, 0.73% active;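 active = inhibition above its plate's cutoff, the mean inhibition of sample wells plus 3 SD, cut at about 27% in these data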
Target sequence (P08173 whole entry, looked up): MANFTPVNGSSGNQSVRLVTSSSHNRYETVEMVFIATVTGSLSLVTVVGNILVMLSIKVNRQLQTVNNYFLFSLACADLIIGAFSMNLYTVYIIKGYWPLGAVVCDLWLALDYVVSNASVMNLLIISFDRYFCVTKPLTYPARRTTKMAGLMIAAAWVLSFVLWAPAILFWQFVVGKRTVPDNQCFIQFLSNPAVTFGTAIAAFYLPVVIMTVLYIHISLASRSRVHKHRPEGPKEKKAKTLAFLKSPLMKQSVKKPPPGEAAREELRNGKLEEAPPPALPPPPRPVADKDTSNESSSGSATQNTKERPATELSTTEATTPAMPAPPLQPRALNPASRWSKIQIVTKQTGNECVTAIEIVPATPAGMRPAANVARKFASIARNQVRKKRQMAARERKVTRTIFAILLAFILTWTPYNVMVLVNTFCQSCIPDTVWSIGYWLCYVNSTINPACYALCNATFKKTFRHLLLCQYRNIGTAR
M1 ag: activates human CHRM1 receptor. P11229. CHO-K1 hM1, Fluo-8 calcium fluorescence, agonist mode; 0% DMSO, 100% acetylcholine EC100. activation, % at 3 µM. 360,000 tested, 0.33% active;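 active = activation above the run's mean compound activation plus 3 SD, cut at about 16% in these data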;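 note: peak over basal fluorescence ratio within a 140 s kinetic read after compound addition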
CHRM4 agonist: CHRM4 agonism in calcium assay | P08173 | CHO-K1 hM4/Gqi5, Fluo-8 calcium fluorescence; vehicle 0%, full acetylcholine response 100% | activation, % at 3 µM | 360,000 tested, 0.14% active;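 active = activation above the run mean over all test wells plus 3 SD, cut at about 32% in these data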;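 note: peak over basal fluorescence ratio per well then scaled between controls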
M4 PAM: positive allosteric modulators of human muscarinic M4 receptor; CHO-K1 hM4/Gqi5, Fluo-8 calcium fluorescence, ACh EC20; 0% = ACh EC20, 100% = maximal ACh; AID 624126; P08173; activation, % at 3 µM; 360,000 tested, 0.4% active;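 active = activation above its plate's cutoff, the mean activation of sample wells plus 3 SD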
M1 PAM: potentiates human M1 receptor response to acetylcholine; 360,000 tested, 0.088% active; CHO-K1 hM1, Fluo-8 calcium fluorescence, ACh EC20; 0% = ACh EC20, 100% = maximal ACh; P11229; activation, % at 3 µM; AID 588819; in the data active = activation above about 19%, passing the limit was not always enough
A number is an active result; i = inactive.

SMILES	CHRM1 antagonist	M4 antag	M1 ag	CHRM4 agonist	M4 PAM	M1 PAM
COc1cccc2sc3ccc(C#CC4(O)CCCCC4)cc3c(=O)c12	41	i	i	i	i	i
O=C(Nc1ccc(S(=O)(=O)N2CCCc3ccccc32)cc1)C1CCCO1 (configuration not stated)	39.8	i	i	i	i	i
CN(C(=O)COC(=O)CN1C(=O)c2cccc([N+](=O)[O-])c2C1=O)c1ccccc1	i	i	i	i	i	28.1
Cc1nn(C(=O)N2CCOCC2)c(C)c1C	i	i	i	i	i	i
NC(=O)c1ccc(C(F)(F)F)n(Cc2c(Cl)cccc2Cl)c1=O	i	i	i	i	i	20
COc1ccc(-c2noc(CCCCC(=O)N3CCN(c4cc(C)ccc4C)CC3)n2)cc1	i	30	i	i	i	i
CCCOC(=O)C1=C(C)OC23OC(N)=C(C#N)C12C(=O)c1ccccc13 (configuration not stated)	i	34.5	i	i	i	i
CCN1C(=O)N[C@@H](c2cccc(F)c2)C(C(C)=O)=C1C	i	i	i	i	i	31.2
Cc1ccc(S(=O)(=O)NCCSc2nnnn2-c2ccc(C(N)=O)cc2)cc1	i	i	i	i	i	i
CSc1ccccc1OCc1cc(C(=O)N2CCC(Oc3cccnc3)CC2)no1	39.2	i	i	i	i	i
CN1CCN(C2=Cc3ccc(Cl)cc3Sc3ccc(F)cc32)CC1	i	i	i	i	i	i
COc1ccc(NC(=O)c2oc3ccccc3c2NC(=O)c2ccc3c(c2)OCO3)cc1	i	i	i	i	i	i
CCNC(=S)N/N=C/c1ccc(OCC(=O)Nc2ccc(OC)cc2)c(OC)c1	38.9	31.5	i	i	i	i
Oc1ccc(/C=N/Nc2ccc(C(F)(F)F)cn2)cc1	i	i	i	i	i	i
COc1ccc(/C=C/C(=O)N2CCOCC2)cc1OC	i	i	i	i	i	i
COc1ccc(C(CNc2ccc(S(=O)(=O)N3CCN(C)CC3)cc2[N+](=O)[O-])N(C)C)cc1 (configuration not stated)	i	i	i	i	i	i
CCCN1C(=O)CC(Sc2ncccc2C(=O)O)C1=O (configuration not stated)	i	i	i	i	i	i
CCN(CC)S(=O)(=O)c1ccc(N2CCOCC2)c(NC(=O)c2[nH]c(C)c(C(C)=O)c2C)c1	i	i	i	i	29	i
Cc1cc(C)nc(NS(=O)(=O)c2ccc(NC(=O)c3cccc(N4C(=O)CCC4=O)c3)cc2)n1	i	i	i	i	25	i
O=C(Nc1ccc(-c2noc(CCc3ccccc3)n2)cc1)c1cccnc1	26	i	i	i	i	i
NC(c1csc(NC(=O)Nc2cccc(Cl)c2)n1)C1CCCCC1 (configuration not stated)	i	39	i	38	i	i
Cc1ccc(OCCCNC2CCCC2)cc1	i	i	i	i	i	i
OCC1(Cc2ccc(Cl)cc2)CCN(Cc2ccc(Oc3ncccn3)cc2)CC1	44	i	i	i	i	i
O=C1CCc2cc(S(=O)(=O)N3CCN(c4cccc(Cl)c4)CC3)ccc2N1	i	i	i	i	i	i
CCCCOC(=O)Cn1c(=O)n(CC(=O)OCCCC)c2ccccc21	i	i	i	i	i	i
SMILES	CHRM1 antagonist	M4 antag	M1 ag	CHRM4 agonist	M4 PAM	M1 PAM
O=[N+]([O-])c1ccc(N=Nc2c(Cl)cc(O)cc2Cl)cc1	32	i	i	i	i	i
CCOC(=O)/C(C#N)=C/c1cc2ccccc2nc1N1CCOCC1	i	i	i	i	i	i
CC(NC(=O)c1ccccc1NC(=O)CN1CCN(c2ccccc2O)CC1)c1ccccc1 (configuration not stated)	i	i	i	i	i	i
O=C(C(Cc1ccccc1)n1cccc1)N1CCN(Cc2ccccc2)CC1 (configuration not stated)	92	i	i	i	i	i
OC[C@@H]1CN(Cc2ccccc2)C[C@H](n2cnc3c(NC4CC4)ncnc32)O1	i	i	i	i	i	i
CC(CN(C)C)CN1c2ccccc2Sc2ccccc21 (configuration not stated)	100.5	82.1	i	i	i	i
O=C(CCN1CCN(CCO)CC1)Nc1ccc(OCc2ccccc2)cc1	i	i	i	i	i	i
CN1CCN(C2=C(NS(=O)(=O)c3cccs3)C(=O)c3ccccc3C2=O)CC1	i	i	i	i	i	i
COc1ccc(/C=N/NC(=O)c2ccoc2C)cc1OC	i	i	i	i	i	i
CN(CCCC1CCCC1)C(=O)c1cc(COc2ccc(F)cc2F)on1	i	i	i	i	i	i
CCn1cc(C(=O)N[C@H](C(=O)O)C(C)C)c(=O)c2cc3c(cc21)OCO3	i	i	i	i	i	i
CCC(=O)c1ccc(OCC(=O)Nc2nc(C)cs2)cc1	i	i	i	i	i	i
COC(=O)c1sc(S(=O)(=O)N2CCCCC2)c(C(=O)OC)c1C	21	i	i	i	i	i
Cc1sc2ncnc(N3CCC(C(=O)Nc4ccc(S(N)(=O)=O)cc4)CC3)c2c1C	i	67	i	79	i	i
O=C(c1ccc(S(=O)(=O)Nc2ccc(F)cc2)cc1)N1CCN(c2ccccn2)CC1	37	i	i	i	i	i
O=S(=O)(c1ccc(Cl)cc1)N1CCNCC1	i	i	i	i	i	i
CCCCC1NC(C(=O)O)CS1 (configuration not stated)	i	i	i	i	i	i
CC(=O)OCC(=O)[C@@]1(O)CC[C@H]2[C@@H]3CCC4=CC(=O)C=C[C@]4(C)[C@@]3(F)[C@@H](O)C[C@@]21C	i	i	i	i	i	i
CCOc1ccccc1NC(=O)CN(c1ccc(C)cc1)S(=O)(=O)c1c(C)n[nH]c1C	20	i	i	i	i	i
c1ccc(OCCN2CCN(C(c3ccccc3)c3ccccc3)CC2)cc1	52.3	i	i	i	i	i
CC(C)C[C@@]12C(=O)N(c3cccc(Cl)c3)C(=O)N1[C@H](c1ccc(Br)cc1)[C@@H]1C(=O)N(C(C)(C)C)C(=O)[C@@H]12	i	i	i	i	i	i
COc1ccc(C(CNC(=O)c2ccc(Cl)c(NC(=O)c3cccs3)c2)N2CCCC2)cc1 (configuration not stated)	46	i	i	i	i	i
COc1cccc(CNC(=O)c2ccc(OC)c(S(=O)(=O)NC3CCCC3)c2)c1	i	i	i	i	i	i
N=c1c2ccccc2nc2n1CCCCCCCCCCC2	i	i	i	33.8	i	i
CCCC(=O)NC(=S)Nc1ccc(S(=O)(=O)Nc2ccc(OCC)cc2)cc1	i	i	28	i	i	i
O=C(C[C@H]1C/C=C\CC[C@H](Cc2ccc(F)cc2)C(=O)O[C@@H](c2ccccc2)CNC1=O)N[C@H](CO)Cc1ccccc1	i	i	36.0	i	i	i
